The full ranking holds about 35,000 sequences; the median of “fluorescence intensity (a.u.)” is about 10,000, and the highest 2% start at about 52,000. Only a selection was taken, and the highest values are over-represented in it overall.
The sequences below were run against T1, OsWOX13 (Oryza sativa, UniProt Q5QMM3 1-267) (assay: protein-binding microarray (RPBM); PBS, 2% BSA, 51.3 ng/ul salmon testes DNA, 50 uM zinc acetate, 200 nM TF, 25 C, 1 h; high values mean tight binding). Conditions: protein: recombinant; tags: N-terminal polyhistidine and DsRed monomer fusion (pET32a); label: CyDye5-dUTP incorporated in the synthesized complementary strand; 3' TTTTT single-stranded linker to array surface; dsDNA, one strand shown.
T1 sequence: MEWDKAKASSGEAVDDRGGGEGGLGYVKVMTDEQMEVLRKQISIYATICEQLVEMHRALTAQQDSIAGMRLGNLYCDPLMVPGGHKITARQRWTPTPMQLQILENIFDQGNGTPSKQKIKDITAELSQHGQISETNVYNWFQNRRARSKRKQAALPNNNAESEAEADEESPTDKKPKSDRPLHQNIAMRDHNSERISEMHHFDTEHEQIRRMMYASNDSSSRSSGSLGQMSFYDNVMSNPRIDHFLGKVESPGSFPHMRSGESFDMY
Procedure, shortened: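 Polyhistidine-tagged DsRed fusions of transcription factors, joined at the N-terminus, were expressed in E. coli BL21-CodonPlus and isolated on Ni–NTA. They were incubated at 200 nM for 1 h at 25 °C on a custom Agilent array, double-stranded and BSA-blocked, in PBS with 2% BSA, salmon testes DNA and 50 µM zinc acetate. The binding signal is per-feature fluorescence intensity (arbitrary units) read on an Axon 4000B scanner after washing.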
In the case of “CTCTCTCCTTGGCCTCTTCCTCCCTGGTCGGTAGCGCAGCCGGAGTCACCTAGTGCAG”, the binding signal is reported as 59600 fluorescence intensity (a.u.). With “CATTATTGATTGATTGATTCGCAGATTCGCCGCTGCCACCCGGAGTCACCTAGTGCAG” the binding signal was 57200 fluorescence intensity (a.u.). For “GTGACAAACTGACAACAGGTTGTTTAGTTTTCCATGATTACGGAGTCACCTAGTGCAG”, the binding signal was 4530 fluorescence intensity (a.u.). With “TAAGGCAGAAAACCAAGGCCTTGACATTTCTTTTAGGACACGGAGTCACCTAGTGCAG” the binding signal was 65000 fluorescence intensity (a.u.). In the case of “TATTAGATTGGCTATAGATGAATTGGAGCTAGTAGTTGGCCGGAGTCACCTAGTGCAG”, the binding signal is reported as 46700 fluorescence intensity (a.u.). For “TGCAGTGATAATTTAGGATTATTTAAGATTTGCACAGTGGCGGAGTCACCTAGTGCAG”, the binding signal was 12500 fluorescence intensity (a.u.). In the case of “CCACTAACAGTCTAACAACATGATAAGGCCTCCGCAACCACGGAGTCACCTAGTGCAG”, the binding signal is reported as 3920 fluorescence intensity (a.u.). For “TTTTGATTGATAAGTATAACCATGTATAAGCGAAACAATGCGGAGTCACCTAGTGCAG”, the binding signal was 64500 fluorescence intensity (a.u.). For “CTTATAATTGATTTATAGTCTGTCATTGTATCTGCTCTTACGGAGTCACCTAGTGCAG”, the binding signal was 65100 fluorescence intensity (a.u.). In the case of “GATTTATTGACATCTATATGAATATAGACATTGATAAAAGCGGAGTCACCTAGTGCAG”, the binding signal is reported as 8710 fluorescence intensity (a.u.). “TTCATTAATTGATTATTACTAGTAGGGATGGTTGGTTCAACGGAGTCACCTAGTGCAG” was tested, and the binding signal was 30700 fluorescence intensity (a.u.). “GCACCTTTCAAATTCATCTGATTTATGCATTCTTCTGTAACGGAGTCACCTAGTGCAG” was tested, and the binding signal was 3340 fluorescence intensity (a.u.). “GAAATTACATATGACAAATCCAGAATTTTGATGGAGTGGTCGGAGTCACCTAGTGCAG” was tested, and the binding signal was 6770 fluorescence intensity (a.u.). For “TGAAAATGATGTCAATCAAACATGAGTGGGGCCTGCTTTGCGGAGTCACCTAGTGCAG”, the binding signal was 38500 fluorescence intensity (a.u.). “AAAATAACTAATTGCACAGATTGTGACTAATTTGCGAGACCGGAGTCACCTAGTGCAG” was tested, and the binding signal was 34900 fluorescence intensity (a.u.). With “TTTGATTTGTTAATCCAGCTAGTCGTGGGGAATAGTGAAGCGGAGTCACCTAGTGCAG” the binding signal was 42700 fluorescence intensity (a.u.). With “AAAGATAATTGAAAAGTAAACTTGTTGACAGACGGAATCCCGGAGTCACCTAGTGCAG” the binding signal was 30400 fluorescence intensity (a.u.). With “ATAGATTGATTTGATAATTTCCTTGAGAGTAACACATGGGCGGAGTCACCTAGTGCAG” the binding signal was 65500 fluorescence intensity (a.u.). In the case of “AAGTGATTGCCCTGGCTCAGAGTTGAGTAAACAATCAGGCCGGAGTCACCTAGTGCAG”, the binding signal is reported as 19900 fluorescence intensity (a.u.). With “AACTAACAGATTATTCTATGTCGGTTTATTATAATCCAACCGGAGTCACCTAGTGCAG” the binding signal was 15700 fluorescence intensity (a.u.). In the case of “AGAGGGTGGGGACATGGGGATTGATTTCACCTGTAGGATTCGGAGTCACCTAGTGCAG”, the binding signal is reported as 3430 fluorescence intensity (a.u.). “TCTGAGATTTATTGATTAGATTATAACGTAATCGTTGTTACGGAGTCACCTAGTGCAG” was tested, and the binding signal was 29300 fluorescence intensity (a.u.). For “TACTAATGATTTTATGTAGAACATCATCACATATCTTATACGGAGTCACCTAGTGCAG”, the binding signal was 15800 fluorescence intensity (a.u.). For “GGATTAATAGATAGTCTGACTTTTCTGATAACTATTTAAGCGGAGTCACCTAGTGCAG”, the binding signal was 28400 fluorescence intensity (a.u.). With “GCTTGATTGCCACACAAATTTTGACAATACGACCCTTTACCGGAGTCACCTAGTGCAG” the binding signal was 42900 fluorescence intensity (a.u.). In the case of “TATTAATTTAATAAAATTAATTTGGTAATGTAAATATTATCGGAGTCACCTAGTGCAG”, the binding signal is reported as 15600 fluorescence intensity (a.u.). “AATGATGATTGATGGGTCATGGCACAAGGACGCTAAACCGCGGAGTCACCTAGTGCAG” was tested, and the binding signal was 40700 fluorescence intensity (a.u.). In the case of “TATTTTGTAATCATTTGTTTTATATTTGAATTCCTGTCAGCGGAGTCACCTAGTGCAG”, the binding signal is reported as 3710 fluorescence intensity (a.u.). “CAAACTAATAATTTGGCTTTTGGCTTCTGCTGAAGCAAGTCGGAGTCACCTAGTGCAG” was tested, and the binding signal was 4830 fluorescence intensity (a.u.). “AGGAGGCGGGGCGGGGCGGCGGCGGCGGCGGCGGCGCCCGCGGAGTCACCTAGTGCAG” was tested, and the binding signal was 5340 fluorescence intensity (a.u.). With “TATCTACTAATTTAACTTATAAATGGGTTTATGGGTTGACCGGAGTCACCTAGTGCAG” the binding signal was 11200 fluorescence intensity (a.u.). “TATTGATTAAATTTAATTTATAGATAGACTAATATTTTACCGGAGTCACCTAGTGCAG” was tested, and the binding signal was 29800 fluorescence intensity (a.u.). “TCGATCACAAATTAATATTGTTTGCATACATACTCATATGCGGAGTCACCTAGTGCAG” was tested, and the binding signal was 6200 fluorescence intensity (a.u.). “AGATAGATAGATAGATAGATAGATAGATAGATAGATAGATCGGAGTCACCTAGTGCAG” was tested, and the binding signal was 55700 fluorescence intensity (a.u.). For “ATATTGATGTTAATGAATCTAAATAGATATATATGTCTAGCGGAGTCACCTAGTGCAG”, the binding signal was 5520 fluorescence intensity (a.u.). In the case of “AACAATTGATTAGTACAAAATGGTACTTCCTCCGTTTCACCGGAGTCACCTAGTGCAG”, the binding signal is reported as 56600 fluorescence intensity (a.u.). In the case of “TTCAAATTAAGCTGCTTTAGATTATAATCTGAAGCTGGGCCGGAGTCACCTAGTGCAG”, the binding signal is reported as 17800 fluorescence intensity (a.u.). “ATAATTATTTGTTTTCAGTCATGTATCTTCATCTTATACACGGAGTCACCTAGTGCAG” was tested, and the binding signal was 6340 fluorescence intensity (a.u.). With “AATTAATTTGTCATTAGTAAATGTTTACTGTAGCACCACACGGAGTCACCTAGTGCAG” the binding signal was 42000 fluorescence intensity (a.u.). With “GTGCTCTAATTATTTGTATCTTACAGATAGATGACAGAGCCGGAGTCACCTAGTGCAG” the binding signal was 19100 fluorescence intensity (a.u.). With “TCAAGCTGCTAATCAATTGATATCAACTATATTATGGAAACGGAGTCACCTAGTGCAG” the binding signal was 14600 fluorescence intensity (a.u.). In the case of “AATAATTAATTAATCATAGCTTGCAACTGCATATGTAGGGCGGAGTCACCTAGTGCAG”, the binding signal is reported as 56700 fluorescence intensity (a.u.).
